Shown is part of a subset that was picked to be rich in hits.
Pf Dd2 growth: blocks in vitro growth of P. falciparum Dd2; P. falciparum Dd2 growth, SYBR Green, 72 h; Potency, µM (doses to about 28.9 µM), for inactives: at the top dose activity, negative = inhibition, usual class: inhibitors; 120,000 tested, 4.3% active; AID 1347417; active means well fitted inhibition curve with a large enough effect;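 further: plate controls were DMSO vehicle for no effect and reference drug for full effect; nearly all actives have a fitted effect of over 65% in size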
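Infected erythrocytes (Dd2, 0.3% parasitemia, 2.5% hematocrit final) are added to compound in RPMI-1640/Albumax II medium, grown 72 h at 37C in low oxygen, then lysed with saponin/Triton-X containing SYBR Green and read by fluorescence.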
The depositor's hits bear a star; i = inactive; [ ] = another dose, or the depositor's remark. Potency means the concentration at half of the fitted maximal effect.

SMILES	Pf Dd2 growth
O=C(NCCCc1ccccn1)c1ccc(C2CCCNC2)cc1 (centres undefined)	0%
O=C(NC1CCCC1)N1CCCCC12Cc1ccccc1NC2=O (centres undefined)	-2%[44.1 µM]
COc1cc(C(=O)NC2CCCN(c3cc(-c4ccc(F)cc4)[nH]n3)C2)cc(OC)c1OC (centres undefined)	i
CCC1=C(c2ccc(C)cc2)S(=O)(=O)N=C1N1CCC(C(=O)NCCc2ccc(Cl)cc2)CC1	8.9µM*
CCOC(=O)c1c(NC(=O)c2ccccc2OCC)sc2c1CCC(CC)C2 (centres undefined)	89%
Cc1ccc(-n2nc3c(N4CCC(C(=O)NCCc5ccccc5C)CC4)nnc(C)c3c2C)cc1	8.9µM*
Cc1ccc(NC(=O)Cn2nc3n(c2=O)CCCC3)cc1F	i
CC(=O)Nc1ccc(C)cc1S(=O)(=O)NCCn1c(C)cnc1C1CCC1	-11%
Cc1ccccc1NC(=O)N1CCC(CCNC(=O)Cc2ccsc2)CC1	-6%
C=CCCC(CN1CCSCC1)Oc1ncc(CC)cn1 (centres undefined)	-14%
COc1ccc(N2CCN(C(=O)c3cc4c(=O)n(Cc5ccccc5)ccc4nc3C)CC2)cc1	-16%
COC(=O)c1ccc(Cn2nnc3c(=O)[nH]c(C4CCCN(S(=O)(=O)c5ccccc5)C4)nc32)cc1 (centres undefined)	-22%
O=C(NCc1ccccc1)c1nc2c(o1)CCN(Cc1ccc(F)c(Cl)c1)CC2	-21%[44.1 µM]
O=C(c1ccccc1)N1Cc2ccccc2CC2(CCN(CC3CCNC3)C2)C1 (centres undefined)	3%
C[C@]1(O)CCN(C(=O)CCc2c[nH]c3ccccc23)C[C@@H]1O	4%
CC(=O)NCCC(=O)N1Cc2ccccc2CC2(CCCN2CC2CCCCC2)C1 (centres undefined)	8.9µM*
O=C(C1CCCC1)N1CCc2nc(-c3ccc(Cl)cc3)nc(-c3ccccc3)c2C1	i
CN1CCN(c2ccc(-c3cn(C)c(=O)n4cc(COc5ccnn5C)nc34)cn2)CC1	-13%[44.1 µM]
Cc1cc(Nc2cccc(Cl)c2)nc2ccc(NC(=O)Cc3ccc(Cl)cc3)cc12	-24%
COc1ccc(C(=O)N2CCCN(S(=O)(=O)c3ccccc3)CCC(=O)NCC2)cc1F	-19%
Cc1ccc(C(=O)N2CCCCCCN(C)C(=O)[C@@H]3CCC[C@@H]32)s1	-14%
CC(C)N1CCC(N2CCCC(N3CCN(c4cccc(C(F)(F)F)c4)CC3)C2)CC1 (centres undefined)	14µM*
CC1=NOC2(CCCN(C(=O)c3ccccn3)C2)C1 (centres undefined)	11%[44.1 µM]
C=CCOc1cccc(-c2nc(C(=O)N(C)Cc3ccccc3)cs2)c1	5%
O=C(CSCc1ccc(F)cc1)N1CCc2c([nH]c3ccccc23)C1c1ccc(Cl)cc1 (centres undefined)	-9%
SMILES	Pf Dd2 growth
CN1CC(=O)N(c2ccccc2)Cc2c(NCCCc3ccccc3)ncnc21	6.3µM*
Cc1ccc(-c2cc3c(ccn3Cc3cccnc3)c(C3=CCOCC3)n2)cn1	-8%[44.1 µM]
Cc1cc(C[C@@H]2COC[C@@H]2NC(=O)c2cc3cc(F)ccc3n2C)on1	-7%
O=C(Cn1ccn2nc(-c3ccc(F)cc3)c(CO)c2c1=O)N1CCC(Cc2ccccc2)CC1	i
COc1ccc(NC(=O)c2cc(S(=O)(=O)N3CCCC3)ccc2OC)cc1	7%
COc1ccc2[nH]cc(CCNC(=O)Nc3cccc(F)c3)c2c1	4%
CC(C)(C)C(=O)N1CCC2(CC1)C(=O)N(CC(=O)Nc1cccc(Cl)c1)CN2c1ccccc1	4µM*
Cc1ccc(CNC(=O)[C@H]2CN(Cc3ccccc3)C[C@H]2C(=O)O)o1	11%
COc1cccc(CN2CCc3c(cc(C(=O)N4CCOCC4)n3C)C2)c1	-16%
CCc1ccc(NC(=O)N2CCc3c(c4ccccc4n3C)C2)cc1	i
Cn1cc(CN2CCCC23CCN(c2ccc(C(F)(F)F)cn2)CC3)cc1C#N	5µM*
Fc1ccc(-c2cnc3n2C[C@H](CNCc2ccccc2Cl)OC3)cc1	-2%[44.1 µM]
O=C(c1ccccc1)N1CC[C@H](c2nc3ccc(F)cc3[nH]2)C1	-9%[44.1 µM]
COCC1CN(S(=O)(=O)c2cccc(C#N)c2)CC12CCNCC2 (centres undefined)	13%
C=Cc1ccc(CSc2nc(-c3ccc(Cl)cc3)nc3c2Cc2c(CO)cnc(C)c2O3)cc1	11µM*
COCCO[C@H]1C(=O)N(C2CCN(C(=O)c3sc(C)nc3C)CC2)[C@H]1c1ccncc1	-7%
C=Cc1ccc(CSc2nnc(C)n3c2cc2occc23)cc1	-1%
Cn1cc(-c2ccc(CO)cc2)c2nc(COc3ccccc3)cn2c1=O	-5%[44.1 µM]
Cc1cc(C)n(-c2nc3ccccc3nc2Nc2ccc(C(C)C)cc2)n1	-10%
COCCn1c(C)cnc1CC1CCCN(C(=O)C2(c3ccc(OC)cc3)CC2)C1 (centres undefined)	-8%
COCCN(Cc1cnn(C)c1)C(=O)C1CC2(CCNCC2)CN1 (centres undefined)	7%
COc1ccc(Cn2c(C(=O)O)c(CNCCc3ccco3)c3ccc(C)cc32)cc1	-11%
CN(C)c1nc2c(c(=O)[nH]1)CCN(Cc1ccccc1Br)CC2	1.1µM*
CCn1cc(CN2C[C@@H](COC)[C@H](C(=O)N(C)C)C2)cn1	7%
